Screening data deposited in PubChem BioAssay by National Center for Advancing Translational Sciences (NCATS).
Sampled rows, rich in hits. Any-hit rate of the full collection: about 2.4%.
Rango-impB inh: qHTS Assay for Inhibitors of Rango (Ran-regulated importin-beta cargo) - Importin beta complex formation. Rango CFP/YFP FRET sensor + importin beta, 45 min. Potency, µM (series often up to 92.2 µM), for inactives: top-dose inhibition of complex formation. 340,000 compounds, 0.031% hits. AID 540263, 2011; calls by dose curve;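 further: 0% = DMSO wells and 100% = buffer wells lacking importin beta; nearly all actives have a fitted effect of over 15% in size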
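FRET biosensor (snurportin 1 IBB flanked by EYFP and cerulean), 50 nM, with compound 5 min, then 0.125 microM importin beta in PBS, 1 mM DTT, 0.02% Tween-20, 0.1% BSA. CFP/YFP ratio read after 45 min at room temperature; pre-read flags interference.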
TSG101-PTAP inh: qHTS Assay for Iinhibitors of HIV-1 Budding by Blocking the Interaction of PTAP/TSG101; Tumor susceptibility gene 101 protein (Homo sapiens), Q99816; Fluorescence polarization, FITC-PTAP peptide / Tsg101 binding; Potency, µM (highest dose often 115 µM), for the others: at the top dose activity change, negative = inhibition, usual class: inhibitors; 340,000 tested, under 10 active; AID 493005, 2010; active means well fitted inhibition curve with a large enough effect in the main read-out, with a control signal flat, not every such curve was filed as active; inconclusive means small, poorly fitted or top-dose-only effect, or effect the other way, or a change in a side signal; inactive means no such curve, though single readings can be large or run the other way; further: % of control where 0% means no effect
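Fluorescence anisotropy tracks displacement of a FITC-tagged PTAP peptide (50 nM) from the Tsg101 binding domain (10 uM), following a 20 min room-temperature incubation at pH 7.5.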
Rango release inh: qHTS Assay for Inhibitors of RanGTP induced Rango (Ran-regulated importin-beta cargo) - Importin beta complex dissociation; Biochemical FRET Rango-importin beta, RanGTP-induced dissociation; 340,000 compounds, 0.071% hits; AID 540253, 2011; Snurportin-1 (Homo sapiens) + GTP-binding nuclear protein Ran (Homo sapiens) + Importin …; Potency, µM (top dose mostly 46.1 µM), without a hit: top-dose activity change, negative = inhibition; calls by dose curve; further: % of control where 0% means no effect; nearly all actives have a fitted effect of over 45% in size
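Rango FRET biosensor (snurportin-1 IBB flanked by N-terminal EYFP and C-terminal CFP10) at 0.1 uM, with 0.25 uM importin beta in PBS, 1mM DTT, 0.02% Tween-20, 0.1% BSA. 0.6 uM Ran, 2mM GTP and 0.2 uM RCC1 were then added for 45 min at room temperature. Inhibition read as loss of FRET rise.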
ClpP mod: qHTS Assay for Activators of ClpP; 340,000 compounds, 1.9% hits; AID 651965, 2013; Potency, µM (series often up to 57.5 µM), inactives show at the top dose activity change, negative = active; ATP-dependent Clp protease proteolytic subunit (Bacillus subtilis (strain 168)), P80244; purified B. subtilis ClpP, FRET peptide cleavage, 20 min; active means well fitted falling curve with a large enough effect; inconclusive means small, poorly fitted or top-dose-only effect; inactive means no such curve, though single readings can be large or run the other way; further: the source files actives as falling curves though it sought activators and does not explain the sign; nearly all actives have a fitted effect of over 65% in size
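ClpP 10 microg/mL final, pH 8 Tris/KCl buffer with BSA, glycerol, Tween-20; compound pinned in; FRET-FV substrate; RT 20 min; Ex320/Em430; ΔFRET vs ADEP 5.8 microM, DMSO, no enzyme.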
12-LOX inh: Primary qHTS assay for inhibitors of human arachidonate 12S-lipoxygenase (ALOX12): Round 2 | 580,000 compounds, 1.1% hits | Potency, µM (series often up to 108 µM), without a hit: at the highest dose activity change, negative = inhibition, actives largely listed as inhibitors | purified 12hLO, xylenol orange hydroperoxide absorbance; further: on the % scale 0 is the no-effect control and ±100 the full control effect
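Hydroperoxide product was detected by ferrous iron/xylenol orange as the 573 to 405 nm absorbance ratio. Arachidonic acid at 40 uM (final) was turned over for 30 min at room temperature by 150 nM human 12hLO, pH 7.0 Hepes buffer, after 15 min compound preincubation.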
TDP1 block: qHTS Assay for Inhibitors of Tyrosyl-DNA Phosphodiesterase (TDP1); recombinant TDP1, AlphaScreen DNA substrate cleavage; Potency, µM (doses to about 130 µM), for inactives: at the top dose activity change, negative = inhibition, most hits filed as inhibitors; 350,000 compounds, 0.28% hits; further: on the % scale 0 is the no-effect control and ±100 the full control effect; nearly all actives have a fitted effect of over 40% in size
Target sequence (Q9NUW8 whole entry, looked up): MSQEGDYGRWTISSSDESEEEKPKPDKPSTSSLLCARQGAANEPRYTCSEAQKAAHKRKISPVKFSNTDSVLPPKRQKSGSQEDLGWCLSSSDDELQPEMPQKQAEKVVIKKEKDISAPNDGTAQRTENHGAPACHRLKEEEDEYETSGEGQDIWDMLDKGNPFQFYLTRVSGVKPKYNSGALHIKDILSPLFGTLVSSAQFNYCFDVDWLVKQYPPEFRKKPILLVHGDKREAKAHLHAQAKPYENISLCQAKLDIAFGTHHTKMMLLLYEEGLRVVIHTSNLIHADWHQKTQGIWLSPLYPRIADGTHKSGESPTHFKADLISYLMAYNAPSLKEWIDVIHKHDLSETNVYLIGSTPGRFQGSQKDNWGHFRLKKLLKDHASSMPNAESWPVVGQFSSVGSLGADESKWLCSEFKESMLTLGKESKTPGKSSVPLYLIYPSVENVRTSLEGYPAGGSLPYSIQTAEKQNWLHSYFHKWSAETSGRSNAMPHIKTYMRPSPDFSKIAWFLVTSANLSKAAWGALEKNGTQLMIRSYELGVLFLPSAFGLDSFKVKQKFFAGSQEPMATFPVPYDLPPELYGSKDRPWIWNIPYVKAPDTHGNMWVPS
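AlphaScreen read-out: signal falls as enzyme removes the 3' tyrosine-FITC from a 5'-biotinylated DNA oligo (15 nM, 5 min, RT). Enzyme was E. coli-made recombinant Tdp1 at 1 nM, exposed to compound for 15 min beforehand; beads 10 ug/ml, 10 min.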
* marks the source's active call; other numbers are inactive results; [ ] = remark or other dose. Unless noted, the call rests on the fitted dose curve; in most records, active means well fitted curve in the direction sought with a large enough effect; inconclusive means small, poorly fitted or top-dose-only effect, or another doubt; inactive means no such curve, though single readings can be large; an effect the other way counts as inactive or inconclusive. Potency means the concentration at half of the fitted maximal effect.

For Cc1cccc2c(N3CCCC3)nc(CNS(=O)(=O)c3ccc4ccccc4c3)nc12 the results were 12-LOX inh 14%.
Screening CCOc1cc(Br)cc(C(c2c(C(=O)O)[nH]c3ccccc23)c2c(C(=O)O)[nH]c3ccccc23)c1O returned Rango-impB inh -2%, TSG101-PTAP inh -3%, Rango release inh 18%, ClpP mod 0% and 12-LOX inh 5.6µM*.
For CN(CC(=O)NC1(C#N)CCCCC1)Cc1ccc(C(F)(F)F)cc1 the results were 12-LOX inh 28µM*.
O=C(NCC1CCCO1)C1c2ccccc2C(=O)N1Cc1ccc2c(c1)OCO2 (configuration not stated) was read as Rango-impB inh -1%, TSG101-PTAP inh -10%, Rango release inh -14%, ClpP mod 22µM*, 12-LOX inh 0% and TDP1 block 6%.
`O=C(CSc1oc(-c2ccco2)nc1S(=O)(=O)c1ccc(Cl)cc1)NCC1CCCO1` (configuration not stated) gave Rango-impB inh inconclusive, TSG101-PTAP inh -2%, Rango release inh -5%, ClpP mod -4%, 12-LOX inh 7.9µM* and TDP1 block 1%.
`CC1(C)Cc2ccccc2C(NNC(=O)c2cccnc2)=N1` gave Rango-impB inh 1%, TSG101-PTAP inh -8%, Rango release inh 0%, ClpP mod 18µM*, 12-LOX inh 439% and TDP1 block 4%.
Screening O=C1NC2(CCN(Cc3ccsc3)CC2)COc2ccccc21 returned 12-LOX inh 45µM*.
For CCOc1ccccc1C(=O)Nc1cccc(-c2nnc3n2CCCC3)c1 the results were 12-LOX inh 6%.
Screening Cc1nc2c(C(=O)NCc3ccc4c(c3)OCO4)c[nH]n2c(=O)c1Cl returned Rango-impB inh -2%, Rango release inh -9%, ClpP mod 32µM*, 12-LOX inh inconclusive and TDP1 block 3%.
`Cc1ccc(C(=O)OCC(=O)c2ccc(CC(=O)N3CCOCC3)s2)c(C)c1` gave Rango-impB inh inconclusive, TSG101-PTAP inh 1%, Rango release inh -24%, ClpP mod 1% and TDP1 block 50µM*.
For O=CN1CCN(C(C(=O)O)c2cn(CCC(=O)O)c3cc(Br)ccc23)CC1 (configuration not stated) the results were 12-LOX inh -7%.
Cc1csc(C(=O)O)c1-n1cccc1 was read as Rango-impB inh -1%, TSG101-PTAP inh -1%, Rango release inh -11%, ClpP mod 1%, 12-LOX inh 2% and TDP1 block 13µM*.
`CC(C)c1ccc(C(=O)N2CCC3(CC2)OC(=O)N(CC2CC2)C3(C)c2cccnc2)cc1` (configuration not stated) gave 12-LOX inh 15%.
CN(C)CCNc1oc(-c2cccc(Cl)c2)nc1C#N was read as Rango-impB inh 3%, TSG101-PTAP inh -2%, Rango release inh -1%, ClpP mod 16µM*, 12-LOX inh -44% and TDP1 block 4%.
For CC1C/C(=N/NC(=S)Nc2ccc(SC(F)F)cc2)CC(C)(C)C1 (configuration not stated) the results were 12-LOX inh 28µM*.
`CN(C)/C=C1\NC(=S)N(c2ccccc2)C1=O` gave Rango-impB inh -1%, TSG101-PTAP inh -4%, Rango release inh 15% and 12-LOX inh inconclusive.
For O=C1CCSc2ccc(S(=O)(=O)NC3CCN(Cc4ccccc4)CC3)cc2N1 the results were 12-LOX inh 5%.
For COC[C@@H]1CN(C(=O)c2ccc(OC)nc2)C[C@H]1c1nc(C)no1 the results were 12-LOX inh 38%.
`CC(C)N1CC(O)=C(c2nc3ccccc3c(=O)[nH]2)C1=N` gave Rango-impB inh -5%, TSG101-PTAP inh -3%, Rango release inh 8%, ClpP mod 28µM*, 12-LOX inh 133% and TDP1 block 0%.
`CC[C@@]1(C(=O)OC)N[C@H](CN(C)C(=O)COc2ccccc2)[C@@H]2C(=O)N(C)C(=O)[C@@H]21` gave Rango-impB inh 5%, TSG101-PTAP inh -1%, Rango release inh -11%, ClpP mod 1%, 12-LOX inh inconclusive and TDP1 block 1%.
For CCCc1ccc(C(C)NC(=S)NC2CCCCC2)cc1 (configuration not stated) the results were Rango-impB inh 0%, TSG101-PTAP inh 0%, Rango release inh 25%, ClpP mod 0%, 12-LOX inh 35µM* and TDP1 block 4%.
Cc1ccc(-c2nc(N3CCOCC3)sc2C(=O)N2CCOCC2)cc1 was read as Rango-impB inh -1%, TSG101-PTAP inh 0%, Rango release inh -13%, ClpP mod -3%, 12-LOX inh 17% and TDP1 block 3%.
`COc1cc(CN(CC(=O)NC(=O)NC(C)(C)C)C2CC2)ccc1OC(F)F` gave 12-LOX inh -26%.
Screening COc1ccc2nc(-c3ccccc3)cc(C(=O)OCC(=O)N3CCCCC3)c2c1 returned Rango-impB inh inconclusive, TSG101-PTAP inh -1%, Rango release inh inconclusive, ClpP mod 4%, 12-LOX inh 165% and TDP1 block 45µM*.
For Cc1cccc2cc3c(N)c(C(=O)N4CCOCC4)sc3nc12 the results were Rango-impB inh inconclusive, TSG101-PTAP inh 0%, Rango release inh inconclusive, ClpP mod -11%, 12-LOX inh 25µM* and TDP1 block -5%.
`CCCSC1=N/C(=C\c2ccc([N+](=O)[O-])o2)C(=O)S1` gave Rango-impB inh 3%, TSG101-PTAP inh 0%, Rango release inh 3%, ClpP mod 0%, 12-LOX inh 40µM* and TDP1 block inconclusive.
For S=C1NCCc2ccc(Cl)cc2C1c1ccccc1Cl (configuration not stated) the results were Rango-impB inh 0%, TSG101-PTAP inh 4%, Rango release inh -5%, ClpP mod 0%, 12-LOX inh 32µM* and TDP1 block 10%.
For CC(C)c1ccc(-n2cc(CN3CCN(C(=O)N(C)C)CC3)cn2)cc1 the results were 12-LOX inh 6%.
